Data: PubChem BioAssay AID2275 (Broad Institute, 2010)
The campaign covered roughly 30,000 compounds. About 190 (0.63%) were called active. Only a selection was taken, and actives are over-represented in it overall. A number with no mark means an inactive call. No stated cut-off is given here; in the data, active means viability loss activity score above about 50%; inconclusive means no clear call, values can overlap the other calls; inactive means below about 35%.

Assay: cytotoxicity in HRASV12-transformed BJ fibroblasts – cell-based, luminescence, CellTiterGlo ATP, primary screen (AID 2275);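 further: higher score means fewer live cells and less ATP luminescence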
Conditions: BJeLR fibroblasts viability, 48 h, stronger effect = higher value, HRASV12, hTERT and SV40 LT/ST transformed, concentration not given here

SMILES | viability loss activity score
C[C@H]1O[C@@H](O[C@H]2[C@@H](O)C[C@H](O[C@H]3[C@@H](O)C[C@H](O[C@H]4CC[C@]5(C)C6C[C@@H](O)[C@]7(C)[C@@H](C8=CC(=O)OC8)CC[C@]7(O)C6CC[C@@H]5C4)O[C@@H]3C)O[C@@H]2C)C[C@H](O)[C@@H]1O (stereo partly drawn) | 129% (active)
NC1=NC(=O)C(Cc2cccc(Cl)c2)S1 (stereo not drawn) | -0.141%
CCC1=Nc2cc(C(=O)NCCCN3CCOCC3)ccc2Sc2ccc(Br)cc21 | 7.81%
CC(C)N(Cc1nc(-c2ccccc2)no1)C(=O)CCc1ccccc1 | -7.42%
OC(CN1CCN(C2c3ccccc3-c3ccccc32)CC1)c1ccccc1 (stereo not drawn) | 0.265%
CCCN(C(=O)CCc1nc(-c2ccccc2F)no1)c1ccccc1C | 14.3%
Cc1ccc2oc(=O)c3cc(C(=O)NC4CCCC4)sc3c2c1 | 4.55%
CC(C)n1c(SCC(=O)O)nc2cc(Cl)ccc21 | 2.11%
CCC(NCC(O)Cn1c2ccccc2c2ccccc21)C(=O)O (stereo not drawn) | -1.06%
Cc1cccc(C(=O)Nc2ccc(NC(=O)c3ccco3)cc2)c1 | 0.303%
O=C(Oc1ccc(Br)cc1)c1ccco1 | -1.65%
Cc1ccccc1OC1C(=O)N(CCc2ccc(F)cc2)C1c1ccc2c(c1)OCO2 (stereo not drawn) | 0.258%
O=C(CSc1ccccn1)NCc1ccccc1 | -3.11%
Cc1c(C(=O)OC2CCCC2)[nH]c2c1C(=O)CCC2 | -0.399%
NNC(=O)CN1C(c2ccc(Cl)cc2)=Nc2ccc(Cl)cc2C1c1ccccc1 (stereo not drawn) | 4.53%
CC(=O)N(c1nc(-c2cc3ccccc3oc2=O)cs1)c1cccc(C)c1C | 5.58%
C=CCNC(=O)/C=C/c1ccc(C(C)C)cc1 | -1.64%
CCCCn1c(-c2ccc(Br)cc2)nc2ccccc21 | -1.15%
COc1ccc(C(=O)OC2=C(c3ccccc3)C(=O)c3ccccc3C2=O)cc1 | -6.2%
Cc1ccc(S(=O)(=O)n2c(C)cc(C(=O)O)c2C)cc1 | -6.81%
CC[C@H]1CN2CCc3cc(OC)c(OC)cc3[C@@H]2C[C@@H]1C[C@H]1NCCc2cc(OC)c(OC)cc21 | 96.1% (active)
CC(C)Nc1ccc(-n2nc3ccccc3[n+]2[O-])cc1 | 2.31%
COc1ccc(S(=O)(=O)Nc2cccc3c2O[C@@H](CN(C)Cc2ccc(-c4ccccc4)cc2)[C@H](C)CN([C@H](C)CO)C3=O)cc1 | 1.26%

SMILES | viability loss activity score
O=C(NCCc1ccccc1)c1nnc(Cc2ccc(F)cc2)o1 | -0.807%
CN1c2ccccc2C(C)(C)C12Cc1cc(NS(=O)(=O)c3ccc(Cl)cc3)ccc1O2 (stereo not drawn) | 0.312%
C[C@@H]1CN([C@H](C)CO)C(=O)c2cccc(NS(=O)(=O)c3ccc(F)cc3)c2O[C@@H]1CN(C)C(=O)Nc1ccc(F)cc1 | 3.97%
COC(Cn1c(SCC(=O)c2cccc(C(F)(F)F)c2)nnc1-c1ccc(Cl)cc1)OC | 2.18%
COc1ccc(S(=O)(=O)N(C)C[C@H]2Oc3ccc(N(C)C)cc3C(=O)N([C@@H](C)CO)C[C@@H]2C)cc1 | 0.729%
Cc1cc(-c2nc(C)c(-c3nnc(SCC(=O)Nc4ccccc4)n3C)s2)no1 | -2.45%
COc1cc(S(=O)(=O)N2CCCCCCC2)ccc1-n1cnnn1 | -2.51%
CCN(/C=C1\SC(=S)N(c2ccc(OC)cc2)C1=O)CC | -2.34%
Cc1ccc(CNC(=O)CCC(=O)Nc2ccc3nc(N4CCCCC4)cc(C)c3c2)cc1 | 0.494%
CCOc1cc(-c2cc(C)c3c(ccc4ccccc43)n2)ccc1O | -1.76%
O=C(CCc1nc2sc3c(c2c(=O)[nH]1)CCCC3)NC1CCCC1 | 1.97%
CC1=C(C(=O)OCc2ccccc2)OC(N)=C(C#N)C1c1ccc(F)cc1 (stereo not drawn) | 1.52%
CC(C)NC(=O)N(C)C[C@H]1Oc2ccc(NC(=O)CCCCCC(=O)Nc3ccccc3N)cc2C(=O)N([C@@H](C)CO)C[C@@H]1C | -2.79%
CCCC(=O)N1CCC(c2c[nH]c3ccccc23)(c2c[nH]c3ccccc23)CC1 | 5.31%
CCS(=O)(=O)C(=C(Nc1ccccc1)Nc1ccccc1)S(=O)(=O)CC | 21.6%
CS(=O)(=O)c1sc(C(=O)Nc2ccccc2Cl)c2c1C=CCC2 | -1.24%
O=C(NCCCN1CCCC1)c1cc(-c2ccncc2)nc2ccccc12 | 3.5%
Cc1oc2cc(Br)c(OC(=O)c3ccco3)cc2c1C(=O)OC(C)C | -1.39%
Cc1nnn(C23CC4CC(CC(CC(=O)Nc5ccc(Cl)cc5)(C4)C2)C3)n1 | -2.2%
CSc1c(CC(=O)Nc2ccc(C)cc2)[nH]c2ccccc12 | 1.08%
Cc1ccc(S(=O)(=O)c2no[n+]([O-])c2S(=O)(=O)c2ccc(C)cc2)cc1 | 62% (active)
CCOC(=O)C1C=C2C(=O)N3C=CC=CC3N=C2N(C(C)C)C1=NC(C)=O (stereo not drawn) | -1.61%
COc1ccc(/C=C2\SC(=O)N(c3ccc(C)cc3)C2=O)cc1 | -2.92%

SMILES | viability loss activity score
CCCCN(C)S(=O)(=O)c1ccc2c(c1)oc(=O)n2C | -1.52%
CCOC(=O)c1c(NC(=S)Nc2ccc(OC)cc2)sc2c1CC(C(C)C)OC2 (stereo not drawn) | 3.67%
C=CC1(C)C=C2CCC3C(C)(C)C(O[C@@H]4O[C@@H](CO)[C@H](O)[C@H]4O)CCC3(C)C2CC1O[C@@H]1O[C@H](C)[C@@H](OC)[C@H](O)[C@H]1O (stereo partly drawn) | -5.62%
CC1(C)Cc2c(cnn2-c2ccc(F)cc2)-c2nc3ccccc3nc21 | -0.68%
CCn1cc(C(=O)NC2CCCC(C)C2C)c2cc(OC)c(OC)cc2c1=O (stereo not drawn) | 2.08%
CC(C)NC(=O)Cn1c2ccccc2c2cn[nH]c(=O)c21 | -1.32%
COC(OC)c1nc(SCC(=O)Nc2ccc(C(C)C)cc2)ncc1C(=O)O | -6.58%
CCN1C(=O)c2cccc3c(NC(=S)NC(=O)c4ccccc4)ccc1c23 | 2.04%
Cn1c(Cc2nc(-c3cnccn3)no2)nnc1SCC(=O)Nc1ccc(Cl)cc1 | -7.21%
C[C@@H]1CN([C@H](C)CO)C(=O)c2cc(NS(=O)(=O)c3cccs3)ccc2O[C@H]1CN(C)Cc1ccncc1 | 1.52%
O=C(NCCc1ccccc1)c1ccc(NC2=NC3CS(=O)(=O)CC3S2)cc1 (stereo not drawn) | 2.13%
Cc1ccc(S(=O)(=O)Nc2ccc3c(c2)C(=O)N([C@H](C)CO)C[C@H](C)[C@H](CN(C)S(C)(=O)=O)O3)cc1 | 0.992%
CCc1ccc(NC(=O)c2sc3[nH]c(=O)c(C(=O)O)cc3c2N)cc1 | -3.87%
COc1ccc(CN(C)C[C@H]2Oc3c(NC(=O)C4CCCCC4)cccc3C(=O)N([C@@H](C)CO)C[C@@H]2C)cc1 | 0.512%
Cc1ccc(S(=O)(=O)N(C)C[C@@H]2Oc3c(NC(=O)NC(C)C)cccc3C(=O)N([C@H](C)CO)C[C@H]2C)cc1 | 0.297%
CNC(=O)NC(=O)CSc1ncnc2sc(-c3ccccc3)cc12 | 7.62%
CCOC(=O)c1c(C)n(C)c2ccccc12 | 1.79%
C/C=C(/C)C(=O)O[C@H]1CC(C)(C)C[C@H]2C3=CCC4[C@@]5(C)CC[C@H](O[C@@H]6O[C@H](C(=O)O)[C@@H](O[C@@H]7O[C@H](CO)[C@H](O)[C@H](O)[C@H]7O[C@@H]7O[C@H](CO)[C@@H](O)[C@H](O)[C@H]7O)[C@H](O)[C@H]6O[C@@H]6O[C@@H](C)[C@H](O)[C@@H](O)[C@H]6O)C(C)(C)C5CC[C@@]4(C)[C@]3(C)[C@@H](O)[C@@H](O)[C@@]12CO (stereo partly drawn) | 104% (active)
CC1(C)CC[C@]2(C(=O)O)CC[C@]3(C)C(=CCC4[C@@]5(C)CC[C@H](OC6O[C@H](CO)[C@@H](O)[C@H](O[C@@H]7O[C@H](CO)[C@@H](O)[C@H](O)[C@H]7O)[C@H]6O)C(C)(C)C5CC[C@]43C)[C@@H]2C1 (stereo partly drawn) | 17.9%
Cc1ccc(N2C(=O)c3oc4cc(C)c(C)cc4c(=O)c3C2c2ccc(O)cc2)nc1 (stereo not drawn) | -1.21%
CC1CCCCN1C(=O)CSc1nc(-c2ccccc2)cc(C(F)(F)F)n1 (stereo not drawn) | -1.5%
CCOc1cc(CNc2ccc(OC)cc2)ccc1OCC(=O)NC(C)(C)C | -0.358%
